Compound activity (PubChem BioAssay)
An excerpt weighted towards active compounds, which were near 19% of everything screened.
Giardia killer – kills Giardia lamblia; Giardia lamblia trophozoite viability; activity change, % at 7.66 µM, hits read low; 340,000 compounds, 0.15% hits; in the data active = activity change below about -80%; inconclusive = between about -30% and that limit;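 note: parasites exposed to compound for two days anaerobically before the ATP read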
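Compounds were tested on trophozoites seeded at 100 cells/well and held 48 hrs at 37 deg C anaerobically. An ATP-based luminescent kit measured the remaining live cells.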
TDP1 cell noCPT – qHTS for Inhibitors of human tyrosyl-DNA phosphodiesterase 1 (TDP1): qHTS in cells in absence of CPT; DT40 Tdp1-/- hTDP1 cells, no CPT, ATP luminescence, 48 h; Potency, µM (top dose mostly 46.2 µM), most hits filed as inhibitors; 420,000 compounds, 15% hits; AID 686978, 2013; note: nearly all actives have a fitted effect of over 55% in size
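Growth kinetics read by CellTiter-Glo luminescence after ≥48 hr at 37 °C. Cells: DT40 Tdp1-/- stably carrying human TDP1, 400 per well, compound exposure in the absence of CPT (DMSO vehicle).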
IL1B secr inh – inhibitors of inflammasome signaling (IL-1 beta secretion) | activity change, % at 57.5 µM | AID 743279 | 360,000 compounds, 4.7% hits | THP-1 LPS/ATP IL-1B secretion, AlphaLISA, 16 h; stronger effect = lower value; in the data active = activity change below about -50%; inconclusive = mostly about -30% to -49%
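THP-1 cells pretreated 1 hr with compounds (up to 57.5 uM final), then stimulated with LPS (250 ng/mL final) plus ATP (1.25 mM final); secreted IL-1B measured by AlphaLISA after 16 hr, decreased signal indicating inhibition.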
TDP1 block – TDP1 (human) enzyme inhibition. 350,000 compounds, 0.28% hits. Potency, µM (titrated, usually from 130 µM), usual class: inhibitors. Q9NUW8. recombinant TDP1, AlphaScreen DNA substrate cleavage; note: nearly all actives have a fitted effect of over 40% in size
Target sequence (Q9NUW8 whole entry, looked up): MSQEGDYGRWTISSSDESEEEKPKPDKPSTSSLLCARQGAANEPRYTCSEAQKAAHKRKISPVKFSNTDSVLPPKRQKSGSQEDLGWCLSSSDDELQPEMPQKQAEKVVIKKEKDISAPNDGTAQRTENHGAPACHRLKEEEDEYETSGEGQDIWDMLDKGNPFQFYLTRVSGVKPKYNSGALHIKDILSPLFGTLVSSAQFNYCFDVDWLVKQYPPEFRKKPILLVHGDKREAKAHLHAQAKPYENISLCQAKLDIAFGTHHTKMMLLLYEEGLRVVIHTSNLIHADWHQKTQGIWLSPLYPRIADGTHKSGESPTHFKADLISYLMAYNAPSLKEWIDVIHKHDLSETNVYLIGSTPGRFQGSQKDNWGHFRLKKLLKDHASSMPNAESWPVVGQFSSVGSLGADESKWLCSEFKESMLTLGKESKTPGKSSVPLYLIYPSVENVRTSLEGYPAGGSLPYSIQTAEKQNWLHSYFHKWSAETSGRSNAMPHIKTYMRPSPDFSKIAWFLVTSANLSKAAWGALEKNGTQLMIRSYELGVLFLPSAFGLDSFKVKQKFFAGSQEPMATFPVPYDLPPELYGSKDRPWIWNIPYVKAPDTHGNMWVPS
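Signal: AlphaScreen proximity between streptavidin donor and anti-FITC acceptor beads on intact substrate. Reaction: Tdp1 1 nM, substrate 15 nM final, 5 min RT after 15 min compound preincubation.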
TDP1 cell CPT – growth inhibition of DT40 Tdp1-/-;hTDP1 cells with camptothecin (screen for TDP1 inhibitors). Potency, µM (doses to about 46.2 µM), usual class: inhibitors. chicken DT40 Tdp1-/-;hTDP1 cells + 20 nM CPT, ATP luminescence, 48 h. 420,000 compounds, 12% hits. AID 686979; note: nearly all actives have a fitted effect of over 55% in size
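Chicken DT40 Tdp1-/- cells complemented with human TDP1, 400 cells/well, exposed to compounds plus 20 nM camptothecin for at least 48 h at 37 C; viability read as ATP content by CellTiter-Glo luminescence.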
ELG1 DNA repair – ELG1-dependent DNA repair inhibition | HEK293T ELG1-luciferase reporter, luminescence, 16 h; DNA damage induced by 5-fluorouridine | 330,000 compounds, 2.3% hits | AID 504467 | Potency, µM (series often up to 46.1 µM), actives largely listed as inhibitors; note: nearly all actives have a fitted effect of over 55% in size
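In this reporter screen, reduction of luminescence relative to DMSO vehicle indicated activity. Compounds and 5-fluorouridine were added together to 2,000 cells per well, incubated for 16 hr at 37 °C, then developed with ONE-Glo.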
Of the large screens only hits and unclear results are named; the others gave an inactive call. Unless noted, calls come from the whole dose curve; as a rule, active = well fitted curve in the direction sought with a large enough effect; inconclusive = small, poorly fitted or top-dose-only effect, or another doubt; inactive = no such curve, though single readings can be large; an effect the other way counts as inactive or inconclusive.

Cc1cccc(NC(=O)Cn2c(O)c(N=NC(=O)c3ccccc3O)c3ccccc32)c1	TDP1 cell noCPT 4.61µM, ELG1 DNA repair inconclusive
COc1ccc2oc(C(=O)N3CCN(c4ncccn4)CC3)c(C)c2c1	none
COc1ccc(C(=O)Nc2ccccc2C(=O)NC(C)C)cc1OC	TDP1 cell noCPT inconclusive, TDP1 cell CPT inconclusive, ELG1 DNA repair 18.4µM
COc1cccc(N2CCN(C(=O)Cn3ncc4c3-c3ccccc3OC4)CC2)c1	TDP1 cell noCPT 23µM (no result: Giardia killer, IL1B secr inh, ELG1 DNA repair)
CCOC(=O)c1c(S(=O)(=O)N2CCCCC2C)c(C)n(C)c1C (stereo not given)	TDP1 cell noCPT 10.3µM, TDP1 cell CPT inconclusive
CC(=O)c1cccc(OCC(O)CNCCc2ccc(Cl)cc2)c1 (stereo not given)	IL1B secr inh inconclusive, TDP1 cell CPT inconclusive (no result: TDP1 block)
CN(Cc1c(F)cccc1Cl)C(=O)c1ccc2ccccc2n1	TDP1 cell noCPT inconclusive, TDP1 cell CPT inconclusive
Cc1ccc2[nH]c(O)c(N=NC(=O)CCc3ccccc3)c2c1Br	TDP1 cell noCPT inconclusive, IL1B secr inh -88, TDP1 cell CPT 16µM, ELG1 DNA repair inconclusive
Cc1ccc(-n2c(=O)c3ccccc3n(CC(=O)NCc3ccco3)c2=O)cc1	none
Clc1cccc(Nc2nc(-c3ccncc3)nc3ccccc23)c1	TDP1 cell noCPT inconclusive, ELG1 DNA repair 2.6µM
COc1cc(CC(=O)OCc2ccccc2F)cc(OC)c1OC	none
CCOC(=O)N1CCN(c2ccc(C(=O)CC)cc2F)CC1	TDP1 cell noCPT inconclusive, TDP1 cell CPT inconclusive, ELG1 DNA repair inconclusive
CCOC(=O)c1cc(S(=O)(=O)N2CCc3ccccc32)cn1C	TDP1 cell noCPT 2.31µM, TDP1 cell CPT inconclusive, ELG1 DNA repair inconclusive
COc1ccccc1C1C2C(=O)N(c3ccccc3)C(=O)C2ON1c1ccccc1 (stereo not given)	none
COc1ccccc1CNC(=O)CCn1c(=O)c2ccccc2n(CC(=O)Nc2ccc(C)cc2Cl)c1=O	TDP1 cell noCPT inconclusive, TDP1 cell CPT inconclusive (no result: Giardia killer, IL1B secr inh, ELG1 DNA repair)
CC1(c2ccccc2)NC(=O)N(CC(=O)N2CCN(S(=O)(=O)c3cccs3)CC2)C1=O (stereo not given)	none
COCCN(Cc1nc2ccccc2c(=O)[nH]1)C(=O)COc1ccccc1-c1ccccc1	TDP1 cell noCPT 23µM, IL1B secr inh -68, TDP1 cell CPT inconclusive, ELG1 DNA repair inconclusive
Cc1cccc(C)c1N1C(=O)CC(Sc2ccccc2N)C1=O (stereo not given)	TDP1 cell noCPT inconclusive, TDP1 cell CPT inconclusive (no result: Giardia killer, TDP1 block, ELG1 DNA repair)
COc1ccc2c(c1)c(=O)c(C(=O)c1ccc(C)cc1)cn2CC(=O)Nc1ccc(F)cc1	TDP1 cell noCPT 16µM, TDP1 cell CPT inconclusive
Cc1ccc(Cl)cc1N1CCN(C(=O)c2cc3ccc4cccnc4c3[nH]2)CC1	TDP1 cell noCPT inconclusive, TDP1 cell CPT inconclusive (no result: Giardia killer, IL1B secr inh, ELG1 DNA repair)
Cc1ccc(N(CC(=O)Nc2ccc3c(c2)OCCO3)S(=O)(=O)c2c(C)noc2C)cc1	TDP1 cell noCPT inconclusive, TDP1 cell CPT inconclusive, ELG1 DNA repair 16µM
CC(=O)N1CCN(c2ccc(NC(=S)NC(=O)c3ccccc3)cc2)CC1	none
CCc1ccc(NC(=O)C(C)n2nc(C)c([N+](=O)[O-])c2C)cc1 (stereo not given)	none
CCCCCCCCCCCCCCOS(=O)(=O)O	none (no result: Giardia killer, TDP1 cell noCPT, IL1B secr inh, TDP1 cell CPT, ELG1 DNA repair)
Cc1ccc(N2CCCC2=O)cc1S(=O)(=O)N1CCOCC1	ELG1 DNA repair inconclusive
CCOc1ccc(Oc2nc(NCC(C)C)nc(OC)n2)nn1	ELG1 DNA repair inconclusive
S=C(NCCc1ccccc1)N1CCC2CC1c1cc(-c3ccc4c(c3)OCO4)ccc12 (stereo not given)	TDP1 cell noCPT 9.2µM, TDP1 cell CPT 8.2µM (no result: Giardia killer, TDP1 block, ELG1 DNA repair)
O=C(CNC(=S)NC(=O)c1ccc(Br)o1)c1ccccc1	TDP1 cell noCPT inconclusive, TDP1 cell CPT 16µM, ELG1 DNA repair inconclusive
COc1ccc(OC)c(-c2nc(C(=O)NCCCN3CCOCC3)cc3c2[nH]c2ccccc23)c1	TDP1 cell noCPT 23µM, TDP1 cell CPT 16µM (no result: TDP1 block)
CCC(=O)N1CCc2cc(S(=O)(=O)NC(Cc3ccccc3)C(=O)Nc3cccc(OC)c3)ccc21 (stereo not given)	TDP1 cell noCPT inconclusive, TDP1 cell CPT inconclusive (no result: Giardia killer, IL1B secr inh, ELG1 DNA repair)
C#Cc1ccc([C@H]2C=C(C(=O)N3CCN(Cc4ccc5c(c4)OCO5)CC3)O[C@@H](OCC)[C@@H]2CCCO)cc1	TDP1 cell noCPT inconclusive, IL1B secr inh -50, TDP1 cell CPT inconclusive, ELG1 DNA repair 18µM
O=C(CCCn1c(=S)[nH]c2cc3c(cc2c1=O)OCO3)N1CCN(c2ccccc2)CC1	TDP1 cell noCPT inconclusive, TDP1 cell CPT inconclusive
COc1ccc(-c2cc(-c3ccccc3)nc3c2COc2ccccc2-3)cc1	none (no result: Giardia killer, IL1B secr inh, ELG1 DNA repair)
CC(C)C[C@H]1CN([C@@H](Cc2ccc(O)cc2)CN2CCC[C@H]2CN2C(=O)C(=O)NC[C@@H]2Cc2ccccc2)C(=O)C(=O)N1CC1CCCCC1	TDP1 cell noCPT 21µM, IL1B secr inh inconclusive, TDP1 cell CPT inconclusive (no result: Giardia killer, TDP1 block, ELG1 DNA repair)
Cc1ccc(NC(=S)NCC(C)CSc2ccc(Cl)cc2)cc1 (stereo not given)	TDP1 cell noCPT inconclusive, ELG1 DNA repair inconclusive
C=CC[C@@H](CC(=O)N[C@@H](CO)Cc1ccccc1)C(=O)N[C@H](COC(=O)[C@@H](CC=C)Cc1ccc(F)cc1)C(C)(C)C	TDP1 cell CPT 16µM, ELG1 DNA repair inconclusive
Cc1cc(C(=O)C(C(c2ccccc2)N2CCOCC2)N2CCOCC2)ccc1Cl (stereo not given)	TDP1 cell noCPT inconclusive (no result: TDP1 block, ELG1 DNA repair)
Cc1ccc(NC(=O)c2cccc3c2C(=O)N(C2CCCCC2)C3)c(Cl)c1	TDP1 cell CPT 18µM (no result: IL1B secr inh)
CCOC(=O)c1cc(-c2ccc(N3CCOCC3)cc2)nn1-c1ccc(F)cc1F	TDP1 cell noCPT inconclusive, IL1B secr inh inconclusive, TDP1 cell CPT inconclusive, ELG1 DNA repair inconclusive
CCOc1ccc(CCNC(=O)c2nn(-c3ccc(OC)c(Cl)c3)c(=O)c3c2c2ccccc2n3C)cc1OCC	TDP1 cell noCPT inconclusive (no result: Giardia killer, IL1B secr inh, ELG1 DNA repair)
C=CCSc1nnc(NC(=O)CSc2nc3ccccc3o2)s1	TDP1 cell noCPT inconclusive, TDP1 cell CPT 23.1µM
COc1ccc(/C=N/NC(=O)CC#N)cc1Oc1nc(Cl)ncc1F	TDP1 cell noCPT inconclusive (no result: TDP1 block)
COc1ccc(N2CCN(C(=O)CCCCCn3c(=S)[nH]c4cc5c(cc4c3=O)OCO5)CC2)cc1	none
COc1ccc(COC(=O)c2cc([N+](=O)[O-])ccc2N2CCOCC2)cc1F	TDP1 cell noCPT 0.0116µM, TDP1 cell CPT 0.0231µM, ELG1 DNA repair inconclusive
COc1ccc(Br)cc1CNC(=O)CCCn1c(=O)c2cccn2c2ccccc21	TDP1 cell noCPT 23µM, TDP1 cell CPT inconclusive (no result: Giardia killer, IL1B secr inh, ELG1 DNA repair)
